Assay results reported in PubChem BioAssay AID485344 (National Center for Advancing Translational Sciences (NCATS), 2010).
Hit rate of the full screen: of about 340,000 compounds, about 6,900 (2%) were called active. Rule as the data show it: active = inhibition above about 30%; inactive = below that, where a call was filed. Shown is part of a subset that was picked to be rich in actives.

biological target: D(2) dopamine receptor (Homo sapiens) (UniProt P14416); assay: HTS Assay for Allosteric Antagonists of the Human D2 Dopamine Receptor: Primary Screen for Antagonists; conditions: HEK293 TREx D2 cells, calcium flux, dopamine EC80; at 10 µM; stronger effect = higher value; also: 0% is about no effect
Sequence (P14416 whole entry, looked up): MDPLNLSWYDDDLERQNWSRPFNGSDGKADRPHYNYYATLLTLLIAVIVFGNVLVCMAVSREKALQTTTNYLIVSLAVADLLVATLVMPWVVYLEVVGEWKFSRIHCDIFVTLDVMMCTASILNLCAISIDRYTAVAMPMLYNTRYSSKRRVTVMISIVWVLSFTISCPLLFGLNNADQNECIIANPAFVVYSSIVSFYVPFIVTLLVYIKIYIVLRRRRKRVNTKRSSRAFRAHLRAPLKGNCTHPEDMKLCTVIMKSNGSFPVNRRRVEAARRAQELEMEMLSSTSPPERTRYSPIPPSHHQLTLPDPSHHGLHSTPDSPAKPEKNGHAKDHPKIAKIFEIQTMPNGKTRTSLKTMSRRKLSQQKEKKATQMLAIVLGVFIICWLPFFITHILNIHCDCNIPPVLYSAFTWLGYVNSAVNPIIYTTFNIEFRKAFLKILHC
In short: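 Measurement of antagonist activity uses fluorescent calcium dye in inducible HEK293 T-REx D2 cells: 10 s baseline, compound addition with 180 s read, EC80 dopamine addition with a further 180 s read.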

| SMILES | inhibition |
| --- | --- |
| CCOC(=O)N1CCC(Nc2c(NCCN3CCN(c4cccc(Cl)c4)CC3)c(=O)c2=O)CC1 | -2.93% (inactive) |
| COc1ccc(N2CCN(Cc3nnc(-c4ccccc4)o3)CC2)cc1 | 9.11% (inactive) |
| CCCCn1c(N)c(N(CCC(C)C)C(=O)COC(=O)c2ccc(CC)cc2)c(=O)[nH]c1=O | -24% (inactive) |
| NS(=O)(=O)c1ccc(-c2ccc(/C=C3\SC(=O)NC3=O)o2)cc1 | 47.3% (active) |
| CC1CN(CC(=O)NC(C)c2ccccc2)CC(C)O1 (stereo not drawn) | 5.75% (inactive) |
| O=C(Nc1ccccc1)c1nnsc1S(=O)(=O)c1ccc(Cl)cc1 | 35.7% (active) |
| CCOc1ccc(C(O)Cn2c(=N)n(CCN3CCCCC3)c3ccccc32)cc1 (stereo not drawn) | -7.44% (inactive) |
| c1nc(COc2nsnc2N2CCOCC2)cs1 | 36.2% (active) |
| NC(=O)CSc1c[nH]c2ccccc12 | -9.76% (inactive) |
| O=c1nc2s/c(=C\c3ccco3)c(=O)n2nc1Cc1ccccc1 | -1.5% (inactive) |
| O=C(OCC(=O)N1CCOCC1)c1ccc2ccccc2c1 | -1.03% (inactive) |
| Cc1cccc(OCC(O)CN2CCN(S(=O)(=O)c3ccc(C)cc3C)CC2)c1 (stereo not drawn) | -1.31% (inactive) |
| COc1ccccc1C(CNC(=O)c1cccc(S(=O)(=O)Nc2ccc(F)cc2)c1)N(C)C (stereo not drawn) | -19.6% (inactive) |
| C[C@@H](NC(=O)c1nc[nH]c1C(=O)N1CCN(C(=O)OC(C)(C)C)CC1)c1ccccc1 | 4.62% (inactive) |
| Cc1c(NC(=O)CSc2nnc(-c3cccnc3)n2N)c(=O)n(-c2ccccc2)n1C | 7.44% (inactive) |
| Cc1ccc(NC(=S)NC(=O)/C=C/c2ccc(Cl)cc2)cc1 | -2.32% (inactive) |
| CCOC(=O)CNC(=O)CSc1nnc(COc2ccc(Cl)cc2)n1CC | 32.9% (active) |
| CC(C)(c1ccccc1)c1ccc(OCCN2CCCC2)cc1 | 0.0464% (inactive) |
| O=C(NCC(c1cccs1)N1CCOCC1)c1cc(Cl)ccc1[N+](=O)[O-] (stereo not drawn) | 11.5% (inactive) |
| O=C(Nc1ccccc1)N1CCN(Cc2ccccc2)CC1 | 13.1% (inactive) |

| SMILES | inhibition |
| --- | --- |
| Cc1ccc(C)c(OCC(=O)N2CCN(C(=O)c3ccco3)CC2)c1 | -1.29% (inactive) |
| Cc1nn(Cc2ccccc2)c(C)c1CNC(=O)c1ccc(F)c(S(=O)(=O)N2CCOCC2)c1 | 5.64% (inactive) |
| O=C(CN1CCCCC1)Nc1ccccc1C(=O)NC1CC1 | 7.71% (inactive) |
| CCN(CC)c1ccc(NC(=O)CN2CCN(c3ccccn3)CC2)cc1 | 5.78% (inactive) |
| CCc1nnc(NC(=O)CSc2nnc(Cc3ccccc3)n2-c2ccc(OC)cc2)s1 | 0.9% (inactive) |
| CN(CC(=O)Nc1cccc(F)c1)C(=O)C1CC(=O)N(CCc2ccccc2)C1 (stereo not drawn) | 33.5% (active) |
| O=C(Cn1cc(-c2nnnn2-c2ccc(Cl)cc2)c(=O)c2ccccc21)c1ccccc1 | -5.55% (inactive) |
| Cc1ccc(NC(=S)N(CCN2CCCCC2)Cc2ccco2)cc1C | 50.8% (active) |
| COc1cc(OC)c2ccc(=O)oc2c1C(CCN1CCN(c2ccccc2)CC1)c1ccc2c(c1)OCO2 (stereo not drawn) | 94% (active) |
| CCOC(=O)CCCN1CC(O)=C(c2nc3ccccc3s2)C1=N | 15.9% (inactive) |
| Cc1ccc(C)c(NS(=O)(=O)c2ccc(OCC(=O)NCc3cccnc3)cc2)c1 | 42.3% (active) |
| COc1ccc(CCNCc2c(-c3ccccc3)n(C)c3ccccc23)cc1 | 45.6% (active) |
| Clc1nc(NC2CCCC2)nc(N2CCOCC2)n1 | -9.32% (inactive) |
| Cc1ccc(C(=O)OCC(=O)N2CC(C)CC(C)C2)cc1S(=O)(=O)N1CCCCC1 (stereo not drawn) | 19.3% (inactive) |
| CC(Oc1ccc(F)cc1)C(=O)Nc1cc(S(=O)(=O)N2CCOCC2)ccc1N1CCN(C)CC1 (stereo not drawn) | -1.88% (inactive) |
| C=C1CCC(N(O)c2cc(C)on2)C(=C)CCC2C1CC2(C)C (stereo not drawn) | -0.609% (inactive) |
| CCOc1ccc(S(=O)(=O)Nc2cccc(C(=O)NCC3(N4CCCCC4)CCCCC3)c2)cc1 | -9.84% (inactive) |
| CC(OC(=O)CN1C(=O)c2ccccc2C1=O)C(=O)c1ccccc1 (stereo not drawn) | 10.6% (inactive) |
| CCOc1ccc(C(=O)NCC(=O)N2CCCCCCC2)cc1OCC | -3.78% (inactive) |
| COc1ccccc1C(=O)Nc1ccc(C)c(S(=O)(=O)N2CCCCC2)c1 | 9.57% (inactive) |

| SMILES | inhibition |
| --- | --- |
| COc1ccccc1CNS(=O)(=O)c1cc2c3c(c1)CCC(=O)N3CCC2 | -11.8% (inactive) |
| CCOCCn1[nH]c2ccccc2c1=O | 9.72% (inactive) |
| COc1cccc(C(=O)OCC(=O)c2[nH]c(C)c(C(C)=O)c2C)c1 | 8.22% (inactive) |
| O=C1CN(C(=O)CN2C(=O)NC3(CCCCC3)C2=O)c2ccccc2N1 | 3.68% (inactive) |
| Cc1ccc(NC(=O)CCC(=O)N2CCC(c3ccccc3)=N2)cc1S(=O)(=O)N1CCCCC1 | -6.66% (inactive) |
| CCNC(=O)c1cccc(NC(=O)C2CC(=O)N(CCc3ccccc3)C2)c1 (stereo not drawn) | -18% (inactive) |
| COc1cccc(NC(=O)CN(C)C(=O)/C=C/c2cn(-c3ccccc3)nc2-c2cccs2)c1 | 12.4% (inactive) |
| CC(=O)Nc1cccc(/C(C)=N/NC(=O)c2c(-c3ccccc3Cl)noc2C)c1 | -13% (inactive) |
| CNS(=O)(=O)c1ccc(C(=O)NCC(=O)NCCc2ccc3c(c2)OCCO3)cc1 | -17.4% (inactive) |
| O=C(c1cc(-c2ccco2)nc2ccccc12)N(Cc1nnc(-c2ccc(Cl)cc2)o1)C1CC1 | -3.48% (inactive) |
| Cc1csc(SCC(=O)N(c2ccccc2)C(C)C)n1 | -0.577% (inactive) |
| COc1cc(C2C(C#N)=C(C)NC3=C2C(=O)CC(C)(C)C3)ccc1O (stereo not drawn) | -7.78% (inactive) |
| CC(C)(C)OC(=O)NCCCCCNC(=O)c1nc[nH]c1C(=O)NCc1ccccc1 | 7.02% (inactive) |
| Cc1cccc(OCC(O)Cn2c(=N)n(CCN3CCOCC3)c3ccccc32)c1 (stereo not drawn) | 31.7% (active) |
| CCCCN(CC(=O)Nc1cccc(S(=O)(=O)N2CCCC2)c1)Cc1nc2ccccc2c(=O)[nH]1 | -6.94% (inactive) |
| CC(C)c1ccc(/C=C/C(=O)NCCCN2CCOCC2)cc1 | -4.54% (inactive) |
| CN(CC(=O)NC1CCN(Cc2ccccc2)CC1)S(=O)(=O)c1ccc(Cl)s1 | 68.5% (active) |
| O=C(CN1CCN(C2CCS(=O)(=O)C2)CC1)N1N=C(c2ccc(Cl)cc2)CC1c1ccco1 (stereo not drawn) | -10.4% (inactive) |
